One molecule from PubChem BioAssay AID504862 (Sanford-Burnham Center for Chemical Genomics, 2011) can be followed below.

SMILES strings stand for the structures. The list shows a part of the results. Values without a mark were called inactive.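 Rule for the calls: active = average inhibition reaching 50% or more with the compound at 20 µM; inactive = the rest.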

For this assay, the system named is diaphorase (Clostridium kluyveri). As to the kind of experiment: C. kluyveri diaphorase inhibition, resazurin coupling – biochemical, fluorescence intensity, 10 µM NADPH, counter-screen for P. falciparum G6PD inhibitor project, confirmation (AID 504862).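 Note: resorufin red fluorescence formed as diaphorase reduces resazurin using NADPH; 0% = DMSO with enzyme and 100% = DMSO without enzyme.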 The conditions noted are these: diaphorase-coupled resazurin reduction, NADPH 10 uM, at 20 µM, stronger effect = higher value.

Turning to `O=C1NC(=O)N(c2ccccc2)C(=O)/C1=C/c1ccc([N+](=O)[O-])s1`, the inhibition (usually the percentage by which the read-out fell short of the control) was 47.3%.
